# Source: PubChem BioAssay AID686978 (National Center for Advancing Translational Sciences (NCATS), 2013)
# About 64,000 (15%) of roughly 420,000 compounds were called active. Another 27% or so got no clear call; they are omitted. The list is a sample of the results. Values without a mark were called inactive. Calls come from the whole dose curve; as a rule, active = well fitted inhibition curve with a large enough effect; inconclusive = small, poorly fitted or top-dose-only effect; inactive = flat fitted curve, though single readings scatter.
# Assay: qHTS for Inhibitors of human tyrosyl-DNA phosphodiesterase 1 (TDP1): qHTS in cells in absence of CPT; note: nearly all actives have a fitted effect of over 55% in size
# Conditions: DT40 Tdp1-/- hTDP1 cells, no CPT, ATP luminescence, 48 h; activity change, negative = growth inhibition: at 46.2 µM (top of the series)
# Outline: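 Growth of hTDP1-complemented DT40 Tdp1-knockout cells is measured by ATP luminescence after at least 48 hr compound exposure at 37 °C, with DMSO substituting for the 20 nM CPT used in the parallel screen.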
# % is set by controls: 0 for no effect and ±100 for the full control effect; potency is the fitted concentration of half-maximal effect.
SMILES,"activity change, negative = growth inhibition [%]",Potency
COc1ccc(C)cc1N1C(=O)[C@@H]2C[C@H]1CN2Cc1cccc(OC)c1O,-29.5,–
COc1ccc(NC2CC(=O)N(C)C2=O)cc1 (configuration not stated),-6.54,–
O=C(Nc1cc(C(F)(F)F)ccc1Cl)c1cc(C2CC2)on1,-2.31,–
O=C(Nc1ccc(Cl)cn1)c1cnn2cccnc12,-23,–
NS(=O)(=O)c1ccc(NC(=O)COC(=O)c2c3c(nc4ccccc24)/C(=C\c2ccc4c(c2)OCO4)CCC3)cc1,–,13 µM (active)
COCCn1c(C)cc(C(=O)CSc2nnc(C3CC3)n2C2CC2)c1C,-6.52,–
CC(=O)Nc1ccc(S(=O)(=O)Nc2nc(-c3ccc(C(C)(C)C)cc3)cs2)cc1,-17.4,–
COC(=O)[C@H](Cc1ccccc1)NC(=O)N1CC(C)OC(C)C1 (some centres not stated),12,–
Oc1c(C(c2cccs2)N2CCN(c3ccc(F)cc3)CC2)sc2ncnn12 (configuration not stated),-10.6,–
COc1cccc(CNC(=O)C(NS(=O)(=O)c2ccc3nc(C)sc3c2)C(C)C)c1 (configuration not stated),-22.3,–
CC1CCCCN1S(=O)(=O)c1ccc(F)c(C(=O)Nc2ccccc2C(F)(F)F)c1 (configuration not stated),–,18.4 µM (active)
Cc1ccc(S(=O)(=O)N2CCCC2C(=O)NCc2ccco2)cc1 (configuration not stated),-18.4,–
CCOc1ccccc1C(=O)Nc1ccc(S(=O)(=O)N2CCCCC2c2cccnc2)cc1 (configuration not stated),–,18.4 µM (active)
CCS(=O)(=O)Nc1cc(C(=O)OC)ccc1C(=O)OC,-15.2,–
COc1ccccc1CNc1ncnc2ccc(-c3ccc4c(c3)OCO4)cc12,-26.4,–
COCCNC(=O)CCCn1c(=O)c2ccccc2n(Cc2cccc([N+](=O)[O-])c2)c1=O,6.9,–
Cc1ccc(/C=N/NC(=O)Cn2nc(C)c(Br)c2C)o1,0.967,–
O=C(CN1CCN(c2ccc(O)cc2)CC1)Nc1ccc(-c2ccccc2)cc1,-44.9,–
CCCn1c(C)cc(/C=C(\C#N)C(=O)OCC(=O)N(C)c2c(N)n(Cc3ccccc3)c(=O)[nH]c2=O)c1C,-27.5,–
CS(=O)(=O)c1ccccc1C(=O)Nc1ccc2sccc2c1,14.5,–
O=C1C=C(c2ccccc2)CCC1,-7.87,–
Cc1cc2nc3n(c2cc1C)CC1CC(C(=O)NCCC(C)C)N(C)C31 (configuration not stated),-8.55,–
CC1=C(C(=O)Nc2ccc(Cl)cc2)C(c2ccco2)NC(=O)N1 (configuration not stated),-5.62,–
CC(C)Cn1cnc2c1c(=O)n(CC(O)c1ccccc1)c(=O)n2CC(C)C (configuration not stated),-11.1,–
Cc1nn2c(NCCN(C)C)c3c(nc2c1-c1ccccc1)CCC3,–,25.9 µM (active)
CN(CC(=O)Nc1ccccc1[N+](=O)[O-])Cc1ccc(Br)cc1,-15.4,–

SMILES,"activity change, negative = growth inhibition [%]",Potency
CCN(CC)c1ccc(C(=O)Nn2c(C)nc3ccccc3c2=O)cc1,-17.2,–
COc1ncnc2c1ncn2CCCNCCN1CCOCC1,12.5,–
CC1(C)NC(=O)N(CCOc2cccc(Oc3ccccc3)c2)C1=O,-8.49,–
Cc1cc(-c2n[nH]c(=S)n2-c2ccc(C)c(C)c2)no1,-4.09,–
COc1ccc(C(=O)COC(=O)c2ccc([N+](=O)[O-])s2)cc1OC,-8.4,–
CCc1c(C)[nH]c(=S)c(C#N)c1C,-9.03,–
COCCNC(=O)C(c1ccc(C)o1)N(Cc1ccccc1)C(=O)Cn1nnc2ccccc21 (configuration not stated),-18.4,–
CCOc1n[nH]c(-c2ccccc2)n1,15.3,–
O=c1c2cc(Br)ccc2nc(-c2cccc(Cl)c2)n1O,–,23.1 µM (active)
CCCCCCCC(=O)OC(CN1CCCCCC1)CN1CCCC1=O (configuration not stated),-24.6,–
COC(C(=O)Nc1ccc(S(=O)(=O)Nc2ccc(C)c(C)c2)cc1)c1ccccc1 (configuration not stated),–,14.6 µM (active)
Cc1ccc(C(CNC(=O)Nc2ccccc2)N2CCN(C)CC2)cc1 (configuration not stated),24.7,–
CCC(C)(C)NC(=O)C(c1ccccn1)N(C(=O)c1csnn1)c1ccccc1 (configuration not stated),-21.4,–
O=C(Nc1ccc2c(c1)OCCO2)C1CCCN(c2ncccn2)C1 (configuration not stated),-21.7,–
O=C(/C=C/c1cccc(F)c1)NC1CC1,-24.6,–
O=C(Cn1c(=O)nc(-c2ccccc2)c2cc(Cl)ccc21)NCc1ccc(Cl)cc1,–,23.1 µM (active)
Cc1ccsc1/C=N/n1c(=S)[nH]nc(C)c1=O,–,13 µM (active)
O=C(Cc1ccc(Cl)cc1)NC1CCS(=O)(=O)C1 (configuration not stated),12.7,–
Cc1noc(C)c1NC(=O)Nc1ccc2c(c1)C(=O)N([C@H](C)CO)C[C@H](C)[C@@H](CN(C)C(=O)Nc1ccc(C(F)(F)F)cc1)O2,-3.6,–
CCOC(=O)N1CCN(C(=O)c2ccc(S(=O)(=O)c3ccc(C)cc3)c(NC(C)=O)c2)CC1,8.97,–
CCOCCCNC(=O)c1cn(CC(C)C)c(=O)c2c1c1ccccc1n2C,-21.2,–
Cc1ccc(CSCC(=O)N(C)CC(=O)Nc2cccc(F)c2)cc1,-27,–
CCCNC(=O)c1cc(C2CCCN(C(=O)c3ccc4c(c3)CCO4)C2)on1 (configuration not stated),6.81,–
O=C(Nc1cccc(-c2cscn2)c1)C1CCN(Cc2ccsc2)CC1,-8.03,–
COC(=O)C(C)n1cnc2c(nnn2-c2ccc(F)cc2)c1=O (configuration not stated),-4.65,–
CCOC(=O)c1[nH]c2c(c1C)C(=O)CC(c1ccc(N(C)C)cc1)C2 (configuration not stated),–,13 µM (active)
